# Hit rate of the full screen: of about 360,000 compounds, about 17,000 (4.7%) were called active. Inconclusive results (about 5%) are left out. The sample holds actives, similar compounds and a random draw of the others, so the mix is not that of the screen. Unmarked numbers belong to inactive results. No stated cut-off is given here; in the data, active means activity change below about -50%; inconclusive means mostly about -30% to -49%; inactive means weaker than that.
# Experiment: qHTS for Inhibitors of Inflammasome Signaling: IL-1-beta AlphaLISA Primary Screen
# Conditions: THP-1 LPS/ATP IL-1B secretion, 16 h; at 57.5 µM, hits give low values
# In short: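 Secreted IL-1B measured by AlphaLISA bead assay after 16 h compound exposure of THP-1 cells; compounds (final up to 57.5 uM) added 1 h before LPS (250 ng/mL) and ATP (1.25 mM) stimulation; lower signal means less secretion.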
# On the % scale 0 is the no-effect control and ±100 the full control effect.
row,SMILES,activity change
1,O=C(Nc1ccccc1)OCc1cn(-c2ccc(Cl)cc2)nn1,33.8%
2,Cc1ccccc1CS(=O)(=O)CC1(O)CCN(C(=O)c2cccc(C(F)(F)F)c2)CC1,9.6%
3,COc1ccc(NS(=O)(=O)c2ccc(C(=O)Nc3c(C)n(C)n(-c4ccccc4)c3=O)cc2)cc1,-16.8%
4,COc1cccc(Nc2nc(N)c([N+](=O)[O-])c(NCc3ccco3)n2)c1,-69.4% (active)
5,O=C(Nc1ccncc1)c1ccc(Cl)c([N+](=O)[O-])c1,-64.8% (active)
6,CCN1CCCC1CNC(=O)c1cc2cc(OC)c(OC)cc2[nH]1 (configuration not stated),-7.87%
7,Cc1nn(-c2ccccc2)c2c1C(=O)NC(=O)C(C)(C)C2,-17.4%
8,CC1=C(C(=O)Nc2cccc(C(=O)NCC(C)c3ccccc3)c2)SCCO1 (configuration not stated),24.1%
9,CCCN(CCC)CC(O)COc1ccccc1C(=O)Nc1ccccc1 (configuration not stated),-6.43%
10,COc1ccc(NC(=O)CN(C)C(=O)c2cc(C)oc2C)cc1,24%
11,Cc1c(C(=O)N2CCCc3ccccc32)oc2ccccc12,3.03%
12,COc1cccc(NC(=O)CCc2nnc3ccc(N4CCC(C)CC4)nn23)c1,-6.48%
13,Cc1ccc(C(CNC(=O)Nc2ccccc2)N2CCN(C)CC2)cc1 (configuration not stated),-19.3%
14,O=C(NCC(O)c1nc2ccccc2[nH]1)c1ccc(Br)cc1 (configuration not stated),1.41%
15,Cc1cc(C)c2cc(CN(Cc3nnnn3Cc3ccc(F)cc3)C3CCCC3)c(=O)[nH]c2c1,7.62%
16,COc1ccc(-n2cc(CN(C)Cc3n[nH]c(=O)[nH]3)c(-c3cccc(F)c3)n2)cc1,-3.96%
17,CN(C(=O)c1cccc(NC(=O)Cc2cccc(NC(=O)C3CCCN(C(=O)C4CC4)C3)c2)c1)C1CCC1 (configuration not stated),0%
18,CC(=O)CC[C@@H](C)O[C@@H]1OC(C)[C@H](O)CC1O (some centres not stated),29.3%
19,CCOC(=O)CSc1nc2ccc(C)cc2n2cnnc12,-55.9% (active)
20,CCOC(=O)C1=C(N)N(c2ccc(C)cc2)C2=C(C(=O)CCC2)C1c1cccs1 (configuration not stated),-55.3% (active)
21,O=C(NCc1ccco1)/C(=C\c1cccc([N+](=O)[O-])c1)NC(=O)c1ccco1,29.6%
22,Cc1ccc(S(=O)(=O)N[C@H]2CCC[C@@H]2O)cc1,6.2%
23,COc1ccccc1NC(=O)C(CC(=O)O)Cc1cc(C)cc(C)c1 (configuration not stated),14.1%

row,SMILES,activity change
1,CC(=O)C[C@@H]1OC[C@H](C)N1S(=O)(=O)c1ccc(C)cc1,-13.9%
2,CCn1cc(CN2CCCC(CNS(=O)(=O)Cc3ccccc3)C2)cn1 (configuration not stated),7.8%
3,CCC(C)C(=O)Nc1cc([N+](=O)[O-])ccc1Cl (configuration not stated),4.95%
4,CCN(CC)S(=O)(=O)c1cc(C(=O)Nc2cc(S(=O)(=O)N3CCOCC3)ccc2N2CCCC2)ccc1F,-10.4%
5,Cc1ccc(-c2csc(C(C#N)=C(O)CN3CCN(C(=O)c4ccco4)CC3)n2)cc1,-7.72%
6,CCCCCCC(=O)Nc1nc(C)c(-c2csc(Nc3cccc(OC)c3)n2)s1,-17.4%
7,CC(C)C[C@@H](CO)N1CCN(Cc2ccc(O)cc2)CCC1=O,0%
8,CNc1ccc([N+](=O)[O-])cc1C(=O)O,12.5%
9,Cc1cccc(C)c1NC(=O)C(Cl)C(=O)c1ccccc1 (configuration not stated),-95.8% (active)
10,COc1ccc(OCc2cc(C(=O)N3CCCC3)no2)c2ccccc12,0%
11,O=C1CC(C(=O)O)NC(=S)N1 (configuration not stated),3.02%
12,CC(C)CC(=O)Nc1ccc(Cc2ccncc2)cc1,-7.35%
13,CC(=O)c1cccc(NC(=S)N2CCCC2)c1,24.4%
14,S=C(Nc1ccc(Br)cc1)NC1CCN(Cc2ccccc2)CC1,-96% (active)
15,Cc1ccccc1-c1nc(CS(=O)(=O)CC(=O)NC(C)c2ccccc2)c(C)o1 (configuration not stated),-61.7% (active)
16,Cc1cc(C)nc(NC(=O)c2cccc([N+](=O)[O-])c2)c1,-4.03%
17,Cc1[nH]c2ccccc2c1C(=O)CSCC(=O)O,10.6%
18,CSc1ncccc1C(=O)N1CCCC(Nc2ccc(F)c(F)c2)C1 (configuration not stated),43.2%
19,N=C1C(c2nc3ccccc3[nH]2)=C(O)CN1NC(=O)c1c[nH]c2ccccc12,27.9%
20,COc1ccc(OCC(=O)Nc2ccc(N3CCC(C)CC3)cc2)cc1,2.27%
21,Cc1cccc(OCC(=O)Nc2ccc(NC(=O)c3ccco3)c(C)c2)c1,-0.614%
22,CC1(C(=O)Nc2ccc3c(c2)OCCO3)CCN1C(=O)Cc1cc(F)ccc1F (configuration not stated),-2.62%
23,COc1cccc(/C=N/Nc2ccc(S(=O)(=O)Nc3ccccc3C(=O)O)cc2[N+](=O)[O-])c1O,-5.79%

row,SMILES,activity change
1,COc1ccc(C(N)c2csc(NC(=O)Nc3cccc(C(F)(F)F)c3)n2)cc1 (configuration not stated),-81.4% (active)
2,COc1ccc(CCNC2=C(Cl)C(=O)N(Cc3ccccc3)C2=O)cc1OC,-67.7% (active)
3,CCNC(=O)C1(C)CCCN(C(=O)c2c(C)noc2C)C1 (configuration not stated),25%
4,COc1ccc(-c2nc(N)ncc2-c2ccc(Cl)cc2)c(O)c1,-11.3%
5,CC(=O)Nc1nc2ccccc2n1Cc1ccc(C)cc1,-12.8%
6,CCc1nc2c(OCCc3cccc(OC)c3)cccn2c1N(C)C(=O)c1ccc(C)cc1,-7.64%
7,O=C(c1cnc(Cl)c(Cl)c1)N1CCN(S(=O)(=O)c2ccc(F)cc2)CC1,-12.3%
8,O=C(O)c1ccc2c(c1)C(=O)N(c1ccc(/C=C/C(=O)c3ccccc3)cc1)C2=O,-154% (active)
9,COC(=O)N/N=C/c1cn(CCCOc2ccc(C)cc2)c2ccccc12,-91% (active)
10,CCOC(=O)C1(C)CCCN(C(=O)c2ccc(F)c(Cl)c2)C1 (configuration not stated),7.31%
11,CCOC(=O)c1ccc(COC(=O)c2cc(=O)[nH]c3ccccc23)o1,-68.1% (active)
12,COc1ccc(CCNC(=O)c2ccc(NC(=O)CC3SC(N4CCCCC4)=NC3=O)cc2)cc1OC (configuration not stated),-53.6% (active)
13,CCCCC(O)C1=C[N+](=O)CC=C1 (configuration not stated),-4.88%
14,CCOc1ccc(C(C)C)cc1S(=O)(=O)n1nc(C)cc1C,0%
15,COc1ccc(NC(=O)CSc2nnc(-c3ccccc3F)n2C2CC2)cc1S(N)(=O)=O,15.5%
16,c1cnc(N2CCN(c3ccc4ccccc4n3)CC2)nc1,-50.1% (active)
17,CSc1nnc(NC(=O)c2nc(S(=O)(=O)Cc3ccc(C)cc3)ncc2Cl)s1,-105% (active)
18,Clc1cccc(-c2nc3nc4ccccc4nc3n2Cc2ccco2)c1,-17.2%
19,c1ccc(Cc2c(-c3ccco3)nc3c4ccccc4ccn23)cc1,-21.7%
20,CCS(=O)(=O)Nc1cccc(-c2cc(-c3ccccc3)c3cc(C)ccc3n2)c1,-99.4% (active)
21,Cn1c(NCc2cccnc2)nc2cc(-c3ccc(F)cc3)sc2c1=O,4.79%
22,O=S(=O)(Nc1ccc2[nH]ncc2c1)c1ccccc1Cl,-6.19%
23,CC(C(=O)Nc1ccc(O)c(C(=O)O)c1)N1C(=O)/C(=C/c2cccs2)SC1=S (configuration not stated),3.56%

row,SMILES,activity change
1,COc1cc(CNc2ncnc3c2ncn3[C@H]2CN(Cc3cccs3)C[C@@H](CO)O2)cc(OC)c1OC,0.705%
2,COc1cc(/C=C2/C(=O)NN(c3cccc(Cl)c3)C2=O)cc(Br)c1O,-15.3%
3,COc1ccc(Nc2ncnc3sc(C)cc23)cc1,1.88%
4,CC1(C)C(=O)Nc2ccccc2N1C(=O)COC(=O)Cn1cnc2ccccc2c1=O,7.25%
5,S=C(NCC1COc2ccccc2O1)Nc1ccc(Br)cc1 (configuration not stated),0%
6,O=C(OC(C(=O)NC1CCCC1)c1ccc(F)cc1)c1ccno1 (configuration not stated),-4.45%
7,CCOc1ccccc1Oc1cn[nH]c1-c1ccc(OC)cc1O,18.7%
8,Cc1cc(Cl)ccc1N1C(=O)CC(SCCC(=O)O)C1=O (configuration not stated),9.22%
9,C#CCOCCOCCOCCNc1nc(N2CCN(C(=O)[C@H](CCCCN)n3cc(CCC(=O)O)nn3)CC2)nc(N2CCN(C(=O)[C@H](CCCCN)n3cc(CC(C)O)nn3)CC2)n1 (some centres not stated),3.3%
10,COc1ccc(-c2cc(NC(C)=O)c3ncc(-c4cc(OC)c(OC)c(OC)c4)n3c2)cn1,41.4%
11,CCOC(=O)c1cc2ccccc2n1CC(=O)c1ccccc1,28.5%
12,Cc1cc2nc(-c3ccc(Cl)cc3)c(Cc3cccc(F)c3)n2c(C)c1Br,0%
13,c1ccc(-c2cc(N3CCCCC3)c3ccccc3n2)cc1,-26.2%
14,O=C(NCc1ccccc1Cl)c1csc([C@@H]2O[C@H](CO)[C@@H](O)[C@H]2O)n1,6.54%
15,O=C(NCCOc1ccccc1)c1ccccc1F,-17.7%
16,COc1ccccc1C(=O)Nc1ccccc1C(=O)Nc1ccccc1,-4.71%
17,COc1cccc(-c2cnc(C(O)c3ccccc3OC)[nH]2)c1 (configuration not stated),26.3%
18,CN1CCN(C(=O)c2ccccc2NC(=O)COc2ccccc2Cl)CC1,7.63%
19,CN(C)c1ccc(/C=N/NC(=O)C(O)c2ccc(Br)cc2)cc1 (configuration not stated),-3.94%
20,COC(=O)c1sccc1N/N=C(\C)c1ccc(F)c(Cl)c1,13.1%
21,O=C1C=C(NS(=O)(=O)c2ccccc2)C(=O)c2ccccc21,-0.814%
22,COc1ccccc1-n1c(C)nc2cc(C(=O)NCc3ccc4c(c3)OCO4)ccc21,-65.9% (active)
23,CCCCCCN1C[C@H](O)[C@@H](n2cc(C3CC3)nn2)C[C@@H]1c1ccc(Cl)cc1,82%

# Reference: PubChem BioAssay AID743279 (National Center for Advancing Translational Sciences (NCATS), 2014)
